The whole screen tested about 7,900 compounds, of which about 400 (5.1%) showed an effect of 50% or more. For the sample, strong results were picked, then their nearest neighbours and some compounds at random.
Molecular target: Parkinson's disease protein 7 (PARK7/DJ1) (human, UniProt Q99497)
Assay: primary screen, percent inhibition; read as competition with a fluorescent probe by fluorescence polarization; higher = more effect of the substance
Conditions: 100 µM
Method in brief: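 Fluorescence-polarization probe displacement (JYQ-107, 20 nM final, 2 h) after 2 h preincubation of PARK7 (0.2 μM final) with each fragment at 100 μM final. Read-out ex/em 480/520 nm; remaining activity derived from FP signal loss relative to reference controls.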

Chain of Parkinson's disease protein 7 (PARK7/DJ1) (Q99497 whole entry, looked up): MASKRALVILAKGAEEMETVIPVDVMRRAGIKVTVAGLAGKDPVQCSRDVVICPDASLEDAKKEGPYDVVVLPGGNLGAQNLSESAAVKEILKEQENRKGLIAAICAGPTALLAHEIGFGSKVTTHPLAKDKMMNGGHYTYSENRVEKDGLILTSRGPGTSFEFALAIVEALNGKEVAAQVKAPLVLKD

| SMILES | Inhibition % |
| --- | --- |
| Cc1csc(NC(=O)CCN2C(=O)CCC2=O)n1 | 5.08% |
| COC(=O)c1ccccc1CS(=O)(=O)F | 7.86% |
| CN(Cc1ccc2c(c1)OCCO2)C(=O)CCl | 91.9% |
| O=C(CCl)Nc1ccc(N2CCCCC2)nc1 | 88.9% |
| CC(C)N1CCC(NC(=O)CCl)CC1.Cl | 2.57% |
| OB(O)C1CCN(Cc2cc3c(cn2)OCCO3)C1 (stereo not shown) | 21.4% |
| C=CC(=O)N1CCC(n2cccc2)CC1 | 6.94% |
| O=[N+]([O-])c1ccc(C(F)(F)F)c(S(=O)(=O)F)c1 | 102% |
| O=C(CCl)Nc1ccc(Cl)c(Cl)c1 | 63% |
| O=S(=O)(F)c1ccccc1O | 9.92% |
| N#Cc1ccc(Cl)c(Cl)n1 | 5.12% |
| O=S(=O)(F)c1ccc(S(=O)(=O)F)cc1 | 7.58% |
| Cc1ccc(CNC(=O)CCl)cc1 | 1% |
| C=CC(=O)N1CCC(c2nccn2C)C1 (stereo not shown) | 5.02% |
| c1ccc(N2CCN(CC3OCCO3)CC2)cc1 | 5.86% |
| O=c1[nH]c(-c2cccc(S(=O)(=O)F)c2)nc2sc3c(c12)CCC3 | 88.5% |
| Nc1ccc(N2CCC2=O)cc1 | 16.5% |
| Cc1ccccc1CCNC(=O)n1ccnc1 | 101% |
| COc1ccc(N(CC(F)(F)F)C(=O)CCl)cc1 | 36.5% |
| NS(=O)(=O)c1ccc(NC(=O)CCl)cc1 | 69.2% |
| O=C(CCl)NCc1ccc(C(=O)N2CCCC2)cc1 | 4.96% |

| SMILES | Inhibition % |
| --- | --- |
| c1ncc(C2OCCO2)s1 | 38.6% |
| O=C(CCl)Nc1ccccc1N1CCCC1=O | -0.367% |
| O=C(CCl)N1CCc2[nH]c3ccccc3c2C1 | -3.49% |
| O=C(CCCl)Nc1ccc2c(c1)OCCO2 | 7.65% |
| Clc1ccccc1COCC1CO1 (stereo not shown) | 9.97% |
| CC(C)CC(=O)Nc1ccc(C(=O)CCl)cc1 | 3.15% |
| COc1ccccc1CNC(=O)n1ccnc1 | 5.2% |
| Cc1ncsc1C=C(C#N)C(=O)NCCc1ccccc1 | 6.72% |
| O=C(CCl)Nc1cc(C(F)(F)F)ccc1Cl | 4.72% |
| N#Cc1ncn(CC(=O)N(C2=CCCCC2)C2CC2)n1 | 29.4% |
| N#CC(=Cc1ccc(CSC(F)F)o1)C(N)=O | 16.4% |
| O=C(CSC(F)(F)F)Nc1cccc(S(=O)(=O)F)c1 | 99.8% |
| Cc1cc(C(=O)CCl)c(C)n1CC(F)(F)F | 1.46% |
| CC1(C)OB(c2cccc(CN3CCOCC3)c2)OC1(C)C.Cl | 25.8% |
| COCc1ccc(CNC(=O)CCl)cc1 | 6.87% |
| Cc1ccc(S)nn1 | 28.1% |
| Cn1cc(C(=O)CCl)nn1 | 3.33% |
| O=C1SCCN1CN1CCN(c2ccccc2F)CC1 | 3.81% |
| COc1ccc(CS)c(OC)c1 | 5.78% |
| C=CC(=O)N1CC(C)OC(COC)C1 (stereo not shown) | 6.19% |
| Cc1ccc(N)cc1B1OC(C)(C)C(C)(C)O1 | 14.1% |

| SMILES | Inhibition % |
| --- | --- |
| CCC1(C(=O)Nc2cccc(S(=O)(=O)F)c2)CCC1 | 93.8% |
| CC(=O)c1ccccc1NC(=O)CCl | 19% |
| C=CC(=O)N1CCCC(n2ccnn2)CC1 (stereo not shown) | 11.9% |
| CCN(c1ccc(NC(=O)CCl)cc1)C(C)C.Cl | 98.6% |
| CS(=O)(=O)c1cccc(NC(=O)CCl)c1 | 7.34% |
| C=CC(=O)N(C)CC(=O)N1c2ccccc2NC(=O)CC1C (stereo not shown) | 1.23% |
| COc1ccc(CN2CCN(C(=O)CCl)CC2)cc1.Cl | 10.6% |
| COC(=O)C1CC(S(=O)(=O)F)CN1C(=O)C1CCOCC1 (stereo not shown) | 9.64% |
| CN1CN=C(S)NC1 | 3.57% |
| COc1cc2c(cc1NC(=O)CCl)oc1ccccc12 | 4.67% |
| CC(C)NC(=O)C(C#N)=Cc1cccc(O)c1 | 19.6% |
| O=C(CCl)NCC#Cc1cccc(C(F)(F)F)c1 | 6.88% |
| COc1cc(C=C(C#N)C(N)=O)cc(Cl)c1OC(C)C | 7.72% |
| CCC(C)c1ccc(NC(=O)CCl)cc1 (stereo not shown) | 99.1% |
| N#CSc1c(Cl)nc2sccn12 | 13.7% |
| CC(=O)NCCc1ccc(C(=O)CCl)s1 | 90.4% |
| O=S(=O)(F)c1cccc(S(=O)(=O)Nc2ncccn2)c1 | 16.8% |
| N#Cc1ncn(-c2ncc(C(F)(F)F)cc2Cl)n1 | 6.83% |
| C=CC(=O)NCCCC(=O)N1CCc2sccc2C1 | 10.7% |
